How the values were obtained:
Details in all cases: concentration: 1 μM,replicates: in singlicate; n = 1
DCAMKL2 = system: T1, DCAMKL2
T1 construct: gene DCLK2

DCAMKL3 = system: T2, DCAMKL3
T2 construct: gene DCLK3

DDR1 = system: DDR1
DDR2 = system: DDR2
DLK = system: T3, DLK
T3 construct: gene MAP3K12

DMPK2 = system: T4, DMPK2
T4 construct: gene CDC42BPG

DMPK = system: DMPK
DRAK1 = system: T5, DRAK1
T5 construct: gene STK17A

DRAK2 = system: T6, DRAK2
T6 construct: gene STK17B

DYRK1A = system: DYRK1A
DYRK1B = system: DYRK1B
DYRK2 = system: DYRK2
EGFR = system: EGFR
EIF2AK1 = system: EIF2AK1
EPHA1 = system: EPHA1
EPHA2 = system: EPHA2
EPHA3 = system: EPHA3
EPHA4 = system: EPHA4
EPHA5 = system: EPHA5
EPHA6 = system: EPHA6
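Also: KINOMEscan kinase panel screen.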

SMILES | %Inh (DCAMKL2) [%] | %Inh (DCAMKL3) [%] | %Inh (DDR1) [%] | %Inh (DDR2) [%] | %Inh (DLK) [%] | %Inh (DMPK2) [%] | %Inh (DMPK) [%] | %Inh (DRAK1) [%] | %Inh (DRAK2) [%] | %Inh (DYRK1A) [%] | %Inh (DYRK1B) [%] | %Inh (DYRK2) [%] | %Inh (EGFR) [%] | %Inh (EIF2AK1) [%] | %Inh (EPHA1) [%] | %Inh (EPHA2) [%] | %Inh (EPHA3) [%] | %Inh (EPHA4) [%] | %Inh (EPHA5) [%] | %Inh (EPHA6) [%]
COc1ccc(C[C@@H](CN)NC(=O)c2cc(Br)c(-c3ccnc4[nH]ccc34)s2)cc1.Cl.Cl [GSK1389063] | 38 | 86 | 2 | 26 | 10 | 99.4 | 28 | 44 | 0 | 97.6 | 91.3 | 69 | 37 | 7 | 52 | 17 | 44 | 25 | 0 | 33
CC(C)Nc1cc(-c2ccc3c(N)n[nH]c3c2)nc(N)n1 [GSK2221681] | 20 | 51 | 0 | 0 | 28 | 0 | 0 | 99 | 0 | 50 | 14 | 87 | 58 | 0 | 0 | 0 | 0 | 0 | 0 | 0
CN(C)CCOc1ccc(-c2cc(-c3c[nH]nc3-c3ccccn3)ccn2)cc1 [GW835314] | 1 | 1 | 0 | 0 | 8 | 0 | 0 | 18 | 9 | 1 | 22 | 17 | 28 | 93.7 | 18 | 10 | 18 | 90 | 5 | 84
O=C(NCCCN1CCOC1=O)c1cnc(NCc2cc(Cl)ccc2Cl)nc1NC1CCCC1 | 1 | 18 | 0 | 11 | 37 | 0 | 0 | 0 | 0 | 0 | 21 | 0 | 0 | 0 | 12 | 25 | 0 | 14 | 17 | 28
O=C(NCCNc1ccnc(NCc2ccc(F)cc2)n1)c1cc2ccccc2s1 [GSK1379944] | 0 | 4 | – | 0 | 0 | 0 | 0 | 0 | 0 | 30 | 0 | 0 | 23 | 0 | 10 | 17 | 0 | 22 | 0 | 19
Cl.Cl.NC[C@H](CC1CCCCC1)NC(=O)c1cc(Br)c(-c2ccnc3[nH]ccc23)s1 [GSK1581427] | 14 | 0 | 0 | 0 | 0 | 98.3 | 91.7 | 14 | 0 | 55 | 71 | 67 | 23 | 0 | 42 | 12 | 0 | 13 | 0 | 25
Cc1occc1-c1nc(N)c(OC[C@@H](N)Cc2c[nH]c3ccccc23)cc1-c1cc2c(C)n[nH]c2cn1 [GSK1660450] | 19 | 56 | 10 | 0 | 13 | 86 | 99.1 | 0 | 0 | 100 | 91.6 | 92.1 | 97.2 | 12 | 16 | 13 | 30 | 14 | 0 | 32
NC(=O)c1cc(-c2ccccc2)cc2c(C3CCNCC3)c[nH]c12 [GSK301362] | 2 | 53 | – | 0 | 23 | 8 | 30 | 0 | 0 | 28 | 45 | 23 | 25 | 0 | 18 | 10 | 0 | 6 | 0 | 3
C[C@@H]1CCN(C(=O)CC#N)C[C@@H]1N(C)c1ncnc2[nH]ccc12 | 14 | 99.1 | 0 | 0 | 0 | 0 | 24 | 11 | 5 | 0 | 0 | 0 | – | 6 | 6 | 0 | 0 | 0 | 0 | 0
C[C@H]1Oc2cc(cnc2N)-c2c(nn(C)c2C#N)CN(C)C(=O)c2ccc(F)cc21 | 91.8 | 15 | – | 3 | 2 | 0 | 0 | 2 | 0 | 0 | 6 | 0 | 9 | 0 | 53 | 48 | 0 | 1 | 24 | 33
Cc1n[nH]c2ccc(-c3cc(OC[C@@H](N)Cc4ccccc4)cnc3-c3ccoc3)cc12.O=C(O)C(F)(F)F.O=C(O)C(F)(F)F [GSK507358] | 0 | 0 | 0 | 0 | 15 | 50 | 92.8 | 0 | 0 | 29 | 49 | 40 | 87 | 0 | 5 | 0 | 43 | 0 | 0 | 4
CC(C)N1C(=O)Cc2cc(Nc3ncc(C(F)(F)F)c(NCc4cccc(S(C)(=O)=O)c4)n3)ccc21 | 0 | 34 | – | 0 | 0 | 0 | 0 | 74 | 82 | 2 | 38 | 19 | 0 | 0 | 4 | 0 | 9 | 1 | 3 | 3
CN(C)CC(O)COc1ccc(Nc2nccc(-c3cnn4nc(N5CCOCC5)ccc34)n2)cc1 (centres unmarked) [GW767488] | 61 | 64 | 0 | 0 | 61 | 17 | 20 | 99.7 | 93.1 | 73 | 69 | 87 | 17 | 42 | 34 | 0 | 9 | 8 | 9 | 0
CCN(CC)CCCCNc1ncc2cc(-c3c(Cl)cccc3Cl)c(NC(=O)NC(C)(C)C)nc2n1 | 0 | 14 | 99.7 | 100 | 86 | 0 | 4 | 0 | 5 | 0 | 1 | 0 | – | 46 | 99.6 | 99.6 | 99.4 | 91.5 | 95.9 | 95.6
Cc1cc(C(=O)Nc2ccc(Oc3ccc4nc(NC(=O)C5CC5)cn4n3)cc2)nn1-c1ccccc1 | 2 | 20 | – | 100 | 12 | 0 | 0 | 0 | 0 | 0 | 0 | 0 | 0 | 0 | 45 | 29 | 0 | 48 | 6 | 46
Cl.Cl.NC[C@H](Cc1ccc(C(F)(F)F)cc1)NC(=O)c1cc(Br)c(-c2ccnc3[nH]ccc23)s1 [GSK1487252] | 0 | 75 | 8 | 0 | 8 | 64 | 0 | 18 | 0 | 35 | 41 | 33 | 30 | 0 | 26 | 14 | 0 | 19 | 0 | 29
C=CC(=O)Nc1cc2c(Nc3ccc(F)c(Cl)c3)ncnc2cc1OCCCN1CCOCC1 [GW781483] | 1 | 10 | 71 | 44 | 0 | 6 | 20 | 2 | 5 | 11 | 23 | 17 | – | 11 | 25 | 0 | 13 | 5 | 7 | –
Cc1ccc(-n2nc(C(C)(C)C)cc2NC(=O)Nc2ccc(OCCN3CCOCC3)c3ccccc23)cc1 [GW839464] | 0 | 34 | – | – | 7 | 40 | 4 | 0 | 11 | 0 | 100 | 14 | 33 | 0 | 52 | – | – | 6 | 0 | 23
Cl.Cl.Nc1nc(-c2ccc3c(N)n[nH]c3c2)cc(N2CCCC(NC(=O)c3ccccc3)C2)n1 (centres unmarked) [GSK2286775] | 0 | 0 | 26 | 0 | 1 | 1 | 0 | 75 | 0 | 9 | 18 | 80 | 28 | 0 | 13 | 0 | 0 | 15 | 0 | 6
CCN(CC)CCOc1ccc(Nc2ncc3cc(-c4c(Cl)cccc4Cl)c(=O)n(C)c3n2)cc1 [SB-601273] | 41 | 0 | 100 | 100 | 96.4 | 95.4 | 24 | 43 | 21 | 0 | 14 | 11 | – | 96.9 | 100 | 100 | 96.6 | 100 | 99.8 | 97.9
Nc1nc(Nc2ccccc2)cc(-c2ccc3c(N)n[nH]c3c2)n1 [GSK2225749] | 0 | 61 | 0 | 26 | 3 | 0 | 0 | 99.5 | 97.2 | 48 | 19 | 88 | 16 | 0 | 0 | 32 | 0 | 0 | 0 | 0
Cc1cc2cn[nH]c2cc1-c1cccc2c(N)c(C(N)=O)nnc12 | 37 | 98.8 | 0 | 0 | 98.8 | 7 | 0 | 47 | 27 | 13 | 0 | 23 | 56 | 26 | 17 | 0 | 0 | 8 | 89 | 0
Cc1ccc2c(-c3ccncc3)c(-c3ccc(F)cc3)nn2c1.Cl [GW461484] | 0 | 0 | 76 | 80 | 29 | 77 | 11 | 0 | 0 | 0 | 4 | 9 | 43 | 0 | 10 | 8 | 13 | 0 | 0 | 5
CCn1c(-c2nonc2N)nc2c(C#CC(C)(C)O)nc(OCCN)cc21.Cl.Cl [GSK902056] | 0 | 40 | – | 5 | 0 | 0 | 0 | 0 | 0 | 25 | 4 | 0 | 24 | 8 | 19 | 19 | 21 | 15 | 0 | 11
CNC(=O)c1ccccc1Sc1ccc2c(/C=C/c3ccccn3)n[nH]c2c1 | 14 | 76 | 18 | 14 | 41 | 6 | 0 | 76 | 0 | 0 | 0 | 0 | – | 6 | 12 | 9 | 0 | 0 | 0 | 0
Cl.Oc1cc(-c2nc(-c3ccccc3)[nH]c2-c2ccncc2)ccc1Cl [SB-386023] | 0 | 0 | 92.7 | 83 | 0 | 0 | 0 | 0 | 0 | 0 | 0 | 5 | 20 | 0 | 59 | 0 | 5 | 0 | 23 | 36
C[C@@H](Oc1cc(-c2cnn(C3CCNCC3)c2)cnc1N)c1c(Cl)ccc(F)c1Cl | 79 | 22 | 59 | 44 | 94.6 | 0 | 22 | 0 | 0 | 12 | 0 | 30 | 0 | 14 | 93.5 | 82 | 37 | 49 | 51 | 90.2
